# Data published in PubChem BioAssay (NCATS).
# Records with an inconclusive call do not appear. A number with no mark means an inactive call. The source made the active and inactive calls. The call rests on the fitted dose curve; in most records, active means well fitted inhibition curve with a large enough effect; inconclusive means small, poorly fitted or top-dose-only effect; inactive means no such curve, though single readings can be large or run the other way.
# Assay: Primary qHTS for small molecule stabilizers of the endoplasmic reticulum resident proteome: Secreted ER Calcium Modulated Protein (SERCaMP) assay (AID 1508630)
# Details: SH-SY5Y GLuc-SERCaMP (Gaussia luciferase released on ER calcium loss) secretion, thapsigargin, luminescence; series mostly up to 38.4 µM; activity change, negative = inhibition: at the top concentration
# Excerpt: Assay Provider: Brandon K. Harvey Ph.D.
# National Institute on Drug Abuse, National Institutes of Health, Baltimore, MD
# Endoplasmic reticulum (ER) dysregulation is associated with human pathologies including neurodegenerative, cardiovascular, muscular, and diabetic conditions. Maintenance of ER calcium is critical for functions of the ER and its depletion can lead to loss of ER resident proteins, in a process termed exodosis. Therapeutic compounds capable of attenuating the redistribution of ER proteins under pathological conditions may slow or stop disease progression. To identify such compounds, we performed a quantitative high-throughput screen (qHTS) using the SERCaMP assay, which monitors secretion of ER resident proteins triggered by calcium depletion.
# SERCaMP was initially developed as a reporter of ER calcium homeostasis using a Gaussia luciferase with a modified signal peptide and carboxy-terminus (GLuc-SERCaMP), modifications that confer secretion of the reporter in response to ER calcium depletion (Henderson et al., 2014). The assay was used to screen 9,501 compounds, including a collection of drugs approved by the FDA (US), EMA (EU), NHI (Japan), and HC (Canada) regulatory agencies (Huang et al., 2011). Since the SERCaMP reporter reflects the exodosis phenomenon (Trychta et al., 2018a), compounds identified in the screen have the potential to prevent exodosis by different mechanisms such as stabilizing ER calcium or augmenting ERS retrieval.
# 1. Henderson, M.J., Wires, E.S., Trychta, K.A., Richie, C.T., and Harvey, B.K. (2014). SERCaMP: a carboxy-terminal protein modification that enables monitoring of ER calcium homeostasis. Mol Biol Cell 25, 2828-2839.
# 2. Huang, R., Southall, N., Wang, Y., Yasgar, A., Shinn, P., Jadhav, A., Nguyen, D.T., and Austin, C.P. (2011). The NCGC pharmaceutical collection: a comprehensive resource of clinically approved drugs enabling repurposing and chemical genomics. Sci Transl Med 3, 80ps16.
# 3. Trychta, K.A., Back, S., Henderson, M.J., and Harvey, B.K. (2018a). KDEL Receptors Are Differentially Regulated to Maintain the ER Proteome under Calcium Deficiency. Cell Rep 25, 1829-1840 e1826.
# SEQUENCE No. (1, 2, 3, etc.); […] (e.g., Cells, Incubation, Reagent, etc.); VALUE and DESCRIPTION.
# 1; Reagent; 5 uL; 1000 SH-SY5Y cells per wells
# 3; Compound; 23 nL; Control inhibitor / compound library
# 5; Reagent; 100 nM; Thapsigargin
# 7; Reagent; 1 uL; 0.5x coelenterazine
# 8; Detection; Luminescence; ViewLux imaging system
# NOTES (numbers refer to sequence above)
# 1; SH-SY5Y human neuroblastoma cells stably expressing GLuc-SERCaMP (SH-SY5Y-GLuc-ASARTDL) cells were seeded in 1,536 well white tissue culture treated plates (Corning, Cat# 7464) in DMEM-high glucose-sodium pyruvate (ThermoFisher Scientific, Cat #10569) supplemented with 10% bovine growth serum (Hyclone), 10 U/ml penicillin (Gibco), 10 ug/ml streptomycin (Gibco), and 20 mM HEPES.
# 2; Assay plates were incubated for 5 hour at 37C in a humidified incubator containing 5% CO2.
# 3; qHTS libraries (23 nl, final concentrations of 1.53 uM, 7.67 uM, 38.3 uM) or controls (neutral control: DMSO, positive control: dantrolene) were added using a Kalypsis pin-tool Robotic System equipped with 1536 pinheads.
# 4; Cells were then incubated for 16 hours at 37C, 5% CO2.
# 5; Thapsigargin was added at 100 nM to deplete ER calcium stores.
# 6; Cells were incubated for 4 hour (37 °C, 5% CO2)
# 7; Gaussia luciferase in the medium was measured by adding 1 ul of 0.5x coelenterazine (final concentration 0.07x) prepared in Gaussia Luciferase Glow Assay Buffer (Pierce), without addition of the Cell Lysis Buffer Reagent.
# 8; Luminescence was measured using a ViewLux […] CCD imaging system (Perkin Elmer) equipped with clear filters. […] The same controls were also used for the calculation of the Z' factor, a measure of assay quality control, as previously described (Zhang et al., 1999). […]
# On the % scale 0 is the no-effect control and ±100 the full control effect; potency means the concentration at half of the fitted maximal effect.
SMILES,"activity change, negative = inhibition",Potency
Clc1ccccc1-c1nc(-c2ccncc2)no1,-13.2%,
COC(=O)C1=C(C)NC(C)=C(C(=O)OCC(C)=O)C1c1ccccc1[N+](=O)[O-] (stereo not given),8.92%,
COC(=O)c1nc(Cl)c(Cl)nc1N,196%,
OC[C@H]1O[C@@H](n2cnc3c(NC4CCCC4)ncnc32)[C@H](O)[C@@H]1O,,inactive
c1cnc2c(c1)ccc1cccnc12,5.58%,
CN(C)C(N)=NCCC[C@H](N)C(=O)O,-28%,
NCCCCC(=O)O,19.8%,
Cc1cc(NC2CCCCC2)nc(-n2nc(C)cc2C)n1,-26%,
c1ccc2sc(SN3CCOCC3)nc2c1,46.2%,
CCCCCC(O)c1cccc(OCc2ccc3ccccc3n2)c1 (stereo not given),,inactive
CN(C)[C@@H]1C(=O)C(C(=O)NCN2CCCC2)=C(O)[C@@]2(O)C(=O)C3=C(O)c4c(O)cccc4[C@@](C)(O)C3C[C@@H]12 (stereo not given in full),-18.2%,
CCCCCCCCCCCCCCCC(=O)OC(C)C,-27.8%,
Nc1ncnc2c1ncn2[C@@H]1O[C@H](COP(=O)(O)CP(=O)(O)OP(=O)(O)O)[C@@H](O)[C@H]1O,,inactive
O=C1/C(=C/c2ccsc2)CC/C1=C\c1cccs1,-15.8%,
CCC1C(=O)OCC1Cc1cncn1C (stereo not given),,inactive
CN1CCc2cccc3c2C1Cc1ccc(O)c(O)c1-3 (stereo not given),-3.2%,
CNC(=O)[C@H]1O[C@@H](n2cnc3c(NCc4cccc(I)c4)ncnc32)[C@H](O)[C@@H]1O,,inactive
O=C(O)/C=C/C(O)c1ccc(Cl)cc1 (stereo not given),4.78%,
CC(C)(C=O)Cc1cc(C(C)(C)C)c(O)c(C(C)(C)C)c1,,inactive
CCCCCCCCc1ccc(-c2ccc(C(=O)O)cc2)cc1,,inactive

SMILES,"activity change, negative = inhibition",Potency
CN(C)c1nc(N)c(C(=O)N=C(N)N)nc1Cl,16.9%,
Oc1ccccc1O,,25.1 µM (active)
O=C1NC(=O)/C(=C/c2ccc(-c3ccc(F)cc3O)o2)S1,-18.4%,
CC(N)C(=O)OC(C)(C)Cc1ccc(Cl)cc1 (stereo not given),-25.7%,
NS(=O)(=O)C#Cc1ccccc1,,inactive
O=C(Nc1ccncc1)c1cc([N+](=O)[O-])ccc1Cl,144%,
CN(C)CCC(c1ccc(Cl)cc1)c1ccccn1 (stereo not given),-7.86%,
CC(C)Cc1ccc([C@H](C)C(=O)O)cc1,4.14%,
O=C(O)Cc1ccc(-c2ccccc2)cc1,-23.1%,
N=c1ccn2c(n1)O[C@H]1[C@H](O)[C@@H](CO)O[C@H]12,-13.5%,
O=C(Nc1ccccc1)c1cc([N+](=O)[O-])ccc1Cl,,inactive
CCCCCCCCCCCCCCCCCC(=O)NCC(COP(=O)([O-])OCC[N+](C)(C)C)OCC (stereo not given),441%,
COc1cc(OC)c(/C=C2/C(=O)Nc3ccccc32)c(OC)c1,51%,
Cc1[nH]cnc1CN1CCc2c(c3ccccc3n2C)C1=O,-26.7%,
CC(=O)SCC[N+](C)(C)C,-20.7%,
CN1CC(=O)N/C1=N/C(=O)Nc1cccc(Cl)c1,-37.1%,
Nc1nc(SCc2ccc([N+](=O)[O-])cc2)c2ncn([C@@H]3O[C@H](CO)[C@@H](O)[C@H]3O)c2n1,,inactive
c1ccc2sc(SSc3nc4ccccc4s3)nc2c1,-30% [at 21.6 µM],
N[C@@H](CC(=O)O)C(=O)O,,inactive
CCCCCCCCCCCCCCCC(=O)OC(CC(=O)O)C[N+](C)(C)C (stereo not given),,inactive
